Data published in PubChem BioAssay (EPA / NIEHS).
Results filed as inconclusive are left out. Calls of active or inactive are those of the source. The calls were made as follows: active = hit-call score of the fitted dose curve at least 0.9, where 1 is the maximum; inconclusive = response in the unintended direction; inactive = score below 0.9.

How the values were obtained:
[1] = Tanguay_ZF_120hpf_JAW_legacy: (Legacy) Oregon State University Tanguay Lab 120 Hour Post-fertilization zebrafish Assay for Jaw Malformation (AID 2283638)
How it was run: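 Dechorionated Tropical 5D wild-type zebrafish embryos, one per well, exposed statically from 6 hpf to 120 hpf at 28C in 0.64% DMSO. Jaw malformation was scored by brightfield microscopy as present or absent. It was not scored in dead embryos.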

[2] = Tanguay_ZF_120hpf_OTIC_legacy: (Legacy) Oregon State University Tanguay Lab 120 Hour Post-fertilization zebrafish Assay for Otic Vesicle Malformation (AID 2283639)
How it was run: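 Brightfield scoring at 120 hpf, binary present/absent; DMSO negative control, 5uM trimethyltin chloride positive control. Static exposure at 28C, final DMSO 0.64% (vol/vol). Dead embryos not scored for malformation.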

[3] = Tanguay_ZF_120hpf_PE_legacy: (Legacy) Oregon State University Tanguay Lab 120 Hour Post-fertilization zebrafish Assay for Pericardial Edema (AID 2283640)
How it was run: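 Tropical 5D wild-type zebrafish embryos were statically exposed until 120 hpf at 28C, with 0.64% DMSO final. Pericardial edema was scored by brightfield as present or absent; endpoints were not scored in dead embryos.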

[4] = Tanguay_ZF_120hpf_BRAI_legacy: (Legacy) Oregon State University Tanguay Lab 120 Hour Post-fertilization zebrafish Assay for Brain Malformation (AID 2283641)
How it was run: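 Tropical 5D wild-type zebrafish embryos exposed statically until 120 hpf at 28C, 0.64% DMSO final, sealed and dark. Brain malformation scored present/absent by brightfield at 120 hpf; dead embryos excluded. Trimethyltin chloride 5uM positive control.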

[5] = Tanguay_ZF_120hpf_SOMI_legacy: (Legacy) Oregon State University Tanguay Lab 120 Hour Post-fertilization zebrafish Assay for Somite Malformation (AID 2283647)
How it was run: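 Dechorionated Tropical 5D wild-type zebrafish embryos, one per well from 6 hpf, statically exposed at 28C to 120 hpf in 0.64% DMSO; somite malformation scored present/absent by brightfield; trimethyltin 5 uM positive control; dead embryos not scored.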

[6] = Tanguay_ZF_120hpf_CFIN_legacy: (Legacy) Oregon State University Tanguay Lab 120 Hour Post-fertilization zebrafish Assay for Caudal Fin Malformation (AID 2283649)
How it was run: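 Dechorionated Tropical 5D wild-type embryos, one per well from 6 hpf, static exposure to 120 hpf at 28C in 0.64% DMSO. Caudal fin malformation scored by brightfield as present/absent; not scored in dead embryos.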

[7] = Tanguay_ZF_120hpf_PIG_legacy: (Legacy) Oregon State University Tanguay Lab 120 Hour Post-fertilization zebrafish Assay for Pigmentation Malformation (AID 2283650)
How it was run: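 Pigment malformation recorded as a binary call at 120 hpf in zebrafish (Tropical 5D) exposed singly from 6 hpf after pronase dechorionation. Static, sealed, 28C exposure, 0.64% DMSO; mortality excludes scoring; positive-direction fit against DMSO.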

[8] = Tanguay_ZF_120hpf_CIRC_legacy: (Legacy) Oregon State University Tanguay Lab 120 Hour Post-fertilization zebrafish Assay for Circulatory Malformation (AID 2283651)
How it was run: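 Static exposure, 6–120 hpf, 28C, sealed and dark; one dechorionated 5D embryo/well; DMSO 0.64% v/v final. Binary circulation endpoint by brightfield; dead embryos not scored.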

[9] = Tanguay_ZF_120hpf_TRUN_legacy: (Legacy) Oregon State University Tanguay Lab 120 Hour Post-fertilization zebrafish Assay for Truncated Body (AID 2283655)
How it was run: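 Dechorionated Tropical 5D wild-type embryos placed singly from 6 hpf and statically exposed to 120 hpf at 28C, final DMSO 0.64%. Truncated body scored as present/absent by brightfield; not scored in dead embryos.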

[10] = Tanguay_ZF_120hpf_SNOU_legacy: (Legacy) Oregon State University Tanguay Lab 120 Hour Post-fertilization zebrafish Assay for Snout Malformation (AID 2283637)
How it was run: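 Binary snout-malformation call at 120 hpf in wild-type 5D embryos, chorion removed by pronase, under static exposure from 6 hpf at 28C (0.64% DMSO). Embryos dying by 24 or 120 hpf excluded.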

[11] = Tanguay_ZF_120hpf_PFIN_legacy: (Legacy) Oregon State University Tanguay Lab 120 Hour Post-fertilization zebrafish Assay for Pectoral Fin Malformation (AID 2283648);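 also: each larva judged yes or no for fin defect by brightfield with dead larvae skipped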
How it was run: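 Pectoral fin malformation was recorded as a binary endpoint at 120 hpf in wild-type Tropical 5D larvae, which had been dechorionated and exposed statically from 6 hpf at 28C in 0.64% DMSO. Dead embryos were excluded.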

[12] = Tanguay_ZF_120hpf_NC_legacy: (Legacy) Oregon State University Tanguay Lab 120 Hour Post-fertilization zebrafish Assay for Notochord and Tail Malformation (AID 2283656)
How it was run: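 Binary notochord-distortion calls, made by brightfield inspection, form the read-out; activity is fitted in the positive direction against DMSO. Exposure ran statically from 6 to 120 hpf at 28C with 0.64% DMSO.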

[13] = tested on: Thyroperoxidase (TPO), gene 54314; assay: CCTE_Simmons_AUR_rTPO: CCTE's Amplex UltraRed Assay for Thyroperoxidase (TPO) Inhibition, Simmons Lab (AID 2283662);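 as to AC50: potency for loss of signal meaning inhibition of peroxidase activity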
How it was run: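 Rat thyroid microsomes (5 ug protein) with 25 uM Amplex UltraRed and 300 uM H2O2 in 200 mM phosphate buffer, 30 min at 37C in dark; fluorescence 544/590 nm. Eight concentrations, 5 nM–87.5 uM final, 0.5% DMSO, triplicate biological replicates.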

[14] = CCTE_Simmons_CellTiterGLO_HEK293T: Viability Assessment in CCTE's Assays for Thyroperoxidase (TPO) Inhibition, Simmons Lab (AID 2283665);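 as to AC50: cells exposed to compound for 24 h before readout; actives reduce ATP signal below DMSO vehicle meaning cytotoxicity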
How it was run: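 Luminescent ATP readout (CellTiter-Glo, 20 min at room temperature) after 24 hr exposure of HEK293T cells to 5 nM–87.5 uM final compound; signal loss relative to DMSO vehicle indicated cytotoxicity; dichlone titrated as positive control.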

[15] = Tanguay_ZF_120hpf_TR_legacy: (Legacy) Oregon State University Tanguay Lab 120 Hour Post-fertilization zebrafish Assay for Touch Response (AID 2283667)
How it was run: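 Binary touch-response endpoint in larvae at 120 hpf after static waterborne exposure from embryo stage (28°C, 0.64% DMSO vehicle, 5 uM trimethyltin chloride as positive control); embryos dead at 24 or 120 hpf excluded; fitted as gain versus DMSO.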

[16] = Tanguay_ZF_120hpf_SWIM_legacy: (Legacy) Oregon State University Tanguay Lab 120 Hour Post-fertilization zebrafish Assay for Swim Bladder Malformation (AID 2283654);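 also: swim bladder malformation in each larva scored yes or no under brightfield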
How it was run: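 Scoring is binary for swim bladder defects at 120 hpf, by brightfield inspection of zebrafish larvae. Embryos were exposed singly from 6 hpf after pronase dechorionation, at 28C with 0.64% DMSO; mortality excluded scoring.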

Measured: AC50

Cc1c(-c2cccnc2)c2ccccc2n1CCCCC(=O)O
inactive: [1] | [2] | [3] | [4] | [5] | [6] | [7] | [8] | [9]

O=C(O)CCN(C1(C(=O)NO)CCCC1)S(=O)(=O)c1ccc(Oc2ccc(F)cc2)cc1
active: [13] 27.7 µM
not listed: [2] | [3] | [7] | [9] | [16]
inactive: all other assays above

O=C(O)c1cc(N=Nc2ccc(S(=O)(=O)Nc3ccccn3)cc2)ccc1O
not listed: [4] | [8] | [13] | [14] | [15]
inactive: all other assays above

Nc1cccc(N)c1
active: [13] 5.02 µM
not listed: [4] | [6] | [8] | [12] | [16]
inactive: all other assays above

CC1=CC(=O)CC(C)(C)C1
not listed: [1] | [5] | [13] | [14] | [15] | [16]
inactive: all other assays above

CN(C)c1ccc(N=NS(=O)(=O)O)cc1
active: [13] 21.7 µM
not listed: [4] | [6] | [11]
inactive: all other assays above

CCOC(=O)c1ccc(C2CCC(NC[C@H](O)COc3ccc(O)c(NS(C)(=O)=O)c3)CC2)cc1 (stereo not given in full)
active: [13] 1.12 µM | [14] 18.3 µM
not listed: [1] | [7] | [8] | [9] | [16]
inactive: all other assays above

CC(C)=CCCC(C)CCO (stereo not given)
not listed: [1]
inactive: all other assays above

COCCOCCOCCOC
not listed: [2] | [5] | [8] | [13] | [14]
inactive: all other assays above

Cc1[nH]cnc1C[C@H]1CCc2c(C)c3ccccc3n2C1=O
active: [13] 27.6 µM
not listed: [2] | [9] | [14]
inactive: all other assays above

CCOCCO
inactive: [10] | [3] | [4] | [6] | [7] | [8] | [9] | [12] | [15]

O=C(O)CC(O)C(=O)O (stereo not given)
not listed: [2] | [13] | [14] | [16]
inactive: all other assays above

COc1ccc2sc(C(=O)Nc3nnn[nH]3)c(OC(C)C)c2c1
not listed: [3] | [7] | [13] | [14]
inactive: all other assays above

CCOCCOCCOCCO
not listed: [1] | [8] | [11] | [13] | [14]
inactive: all other assays above

CCCCCCCCO
not listed: [2] | [8] | [12] | [13] | [14] | [16]
inactive: all other assays above

CC(C)=CCC/C(C)=C\CO
active: [13] 8.64 µM
not listed: [5] | [10] | [16]
inactive: all other assays above

Clc1nc(Cl)c(Cl)c(Cl)c1Cl
not listed: [3] | [13] | [14]
inactive: all other assays above

COC(=O)CC(=O)OC
not listed: [3] | [6] | [7] | [13] | [14] | [16]
inactive: all other assays above
